# Data published in PubChem BioAssay (Tox21).
# Unmarked numbers belong to inactive results. Active and inactive are the calls of the source. The call rests on the fitted dose curve.
# Test: G protein-coupled receptor (GPCR) small molecule agonists, calcium flux assay: HEK293 wild type cell line counter screen (AID 1920065)
# Conditions: HEK293 WT calcium flux, fluorescence, agonist mode; series mostly up to 57.6 µM
# Source text: U.S. Tox21 Program National Center for Advancing Translational Sciences [NCATS] Division of Preclinical Innovation [DPI] U.S. Environmental Protection Agency [EPA] National Institutes of Environmental Health Sciences [NIEHS] National Toxicology Program [NTP] U.S. Food and Drug Administration [FDA] Assay overview: The increased intracellular calcium release that occurred upon G protein-coupled receptor (GPCR) activation led to the frequent use of calcium flux assays to detect GPCR activation. For the purpose of studying and screening compounds that may activate GPCR, receptor-overexpressing models were typically generated using Hek293 wild-type (WT) cells. In order to eliminate the compounds that may have induced calcium release for non-specific activation, a counter-assay utilizing calcium flux on Hek293 WT cells was performed. The data were formulated in order to serve as a control for any calcium flux detection utilizing Hek293 cells with either GPCR overexpression or gene modification. The procurement of Hek293 WT cells from ATCC. Fluorescence intensity can be utilized to determine the activation of the compound in a calcium flux assay. As a counter control, this cell line was utilized to screen the Tox21 10K compound library.
# Assay Protocol Summary: Hek293 cells were dispensed at 1500cells/4uL/well in 1536-well black wall/clear bottom plates using a multidrop dispenser. After the assay plates were incubated at a 37 C/5% CO2 incubator for 18 hours, 4 uL of Calcium Dye Solution was added to each well. The plates were incubated at 37 C for 1 hour. For agonist mode, 23 nL of compounds dissolved in DMSO, positive control (ATP) or DMSO only was transferred to the assay plate by a pin tool station. The fluorescence intensity in the plates was measured using FDSS 7000EX kinetic plate reader with a filter set of Ex/Em=480/540 for 3 min at 1 sec intervals. Each test compound was measured at 15 concentrations and in triplicates.
# On the % scale 0 is the no-effect control and ±100 the full control effect.
SMILES,outcome,activation
NC(=O)C(c1ccccc1)(c1ccccc1)[C@@H]1CCN(CCc2ccc3c(c2)CCO3)C1,inactive,
Cc1cc(F)ccc1-c1cc(N2CC[C@@H](O)[C@H]2CO)ncc1N(C)C(=O)C(C)(C)c1cc(C(F)(F)F)cc(C(F)(F)F)c1,inactive,
C=COCC1CCC(COC=C)CC1 (stereo not given),inactive,
C#CC(C)N(C)C(=O)Nc1ccc(Cl)cc1 (stereo not given),inactive,
CC(C)CCCC(C)(C)O,inactive,
COC(=O)c1cccc(Cl)c1,inactive,
O=C1OC(=O)c2cc([N+](=O)[O-])ccc21,inactive,
Nc1c2c(nc3c1CCC3)CCCC2,inactive,
C=Cc1ccccc1C=C,inactive,
Clc1nc(C(Cl)(Cl)Cl)c(Cl)c(Cl)c1Cl,inactive,
O=C1c2ccccc2C(=O)c2cc(Cl)ccc21,,-1.07% [at 5.23 µM]
CNC(=O)c1ccccc1,inactive,
O=C(O)CCCc1c[nH]c2ccccc12,inactive,
CC1(C)[C@H]2CC[C@]1(C)C(=O)C2,inactive,
CN(C)CCOCCN(C)CCO,inactive,
O=C(O)c1cccc(-c2noc(-c3ccccc3F)n2)c1,inactive,
COc1ccc(CCC(=O)c2c(O)cc(O[C@@H]3O[C@H](CO)[C@@H](O)[C@H](O)[C@H]3O[C@@H]3O[C@@H](C)[C@H](O)[C@@H](O)[C@H]3O)cc2O)cc1O,inactive,
CN1CCCC(n2nc(Cc3ccc(Cl)cc3)c3ccccc3c2=O)CC1 (stereo not given),inactive,
O=CC(=O)c1ccccc1,inactive,
CCCCNS(=O)(=O)c1ccc(C)cc1,inactive,

SMILES,outcome,activation
Cc1cccc([N+](=O)[O-])c1C(=O)O,inactive,
CCCC(C)c1ccccc1O (stereo not given),inactive,
Cc1cccn2c(=O)c(-c3nnn[nH]3)cnc12,,-0.181% [at 11.8 µM]
N[C@H]1CN(c2c(F)cc3c(=O)c(C(=O)O)cn(C4C[C@H]4F)c3c2Cl)CC12CC2 (stereo not given in full),inactive,
CCCCCCn1c(=O)c2c(ncn2C)n(C)c1=O,inactive,
COc1c(N2CCNC(C)C2)c(F)cc2c(=O)c(C(=O)O)cn(C3CC3)c12 (stereo not given),inactive,
C[N+]1(C)CCCC(OC(=O)C(O)(c2ccccc2)c2ccccc2)C1 (stereo not given),inactive,
CCC(=O)c1c(O)cc(O)cc1O,inactive,
CN(C)CCCOc1nn(Cc2ccccc2)c2ccccc12,inactive,
C[C@@H]1O[C@@H](O[C@@H]2[C@@H](O)[C@H](OCCc3ccc(O)c(O)c3)O[C@H](CO[C@@H]3O[C@H](CO)[C@@H](O)[C@H](O)[C@H]3O)[C@H]2OC(=O)/C=C/c2ccc(O)c(O)c2)[C@H](O)[C@H](O)[C@H]1O,inactive,
O=C(O)COCC(=O)O,inactive,
C/C=C(\C)C=O,inactive,
Cc1nc2n(c(=O)c1CCN1CCC(c3noc4cc(F)ccc34)CC1)CCC[C@H]2O,,-0.871% [at 11.8 µM]
BrCCCCCBr,inactive,
CN1CCN(C2=Nc3ccccc3Oc3ccc(Cl)cc32)CC1,inactive,
CCOCCOCCOC(C)=O,inactive,
CCCCCC(=O)OCC,inactive,
CCN(CC)c1ccc(N)cc1,inactive,
CCc1ccc(CC)cc1,inactive,
C=CC(C)(CCC=C(C)C)OC(=O)c1ccccc1 (stereo not given),inactive,
